The results in this text go back to PubChem BioAssay (NCI).

Compounds without any hit were thinned out: in the full panel of roughly 83,000, 20% have a hit.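 Compound tested at a single concentration for 48 hours in 96-well plates; a percent growth value below 10 was scored as active.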 Unmarked numbers belong to inactive results. The source made the active and inactive calls.

Among the test systems are SK-MEL-2 melanoma; EKVX NSCLC; SN12C renal; UO-31 renal; TK-10 renal; ACHN renal; A498 renal; CCRF-CEM leukemia; MOLT-4 leukemia; SR leukemia; RPMI-8226 leukemia; OVCAR-8 ovarian; OVCAR-5 ovarian; OVCAR-4 ovarian; SK-OV-3 ovarian; IGROV1 ovarian; OVCAR-3 ovarian; HS 578T breast; NCI/ADR-RES ovarian.
What all share (assay): NCI-60 one-dose screen, 48 h (100 = growth as untreated, 0 = no growth, -100 = all killed)
Details in all cases: 10 µM unless noted

Turning to `S=c1[nH]nc(Cn2c3ccccc3c3ccncc32)o1`, the growth was 96.6% in the experiment with SK-MEL-2 melanoma; 106% with EKVX NSCLC; 102% in the experiment on SN12C renal; 97.3% in the experiment with UO-31 renal; 102% in the experiment with TK-10 renal; 98.3% in the experiment with ACHN renal. In addition, the growth with A498 renal is 97.3%; in the experiment on CCRF-CEM leukemia, 84.6%; in the experiment with MOLT-4 leukemia it was 93.8%; with SR leukemia, 99.9%; with RPMI-8226 leukemia it was 97.3%; in the experiment on OVCAR-8 ovarian it was 94.2%. The growth with OVCAR-5 ovarian is 102%; in the experiment with OVCAR-4 ovarian it was 96.7%; in the experiment on SK-OV-3 ovarian, 94.5%; in the experiment on IGROV1 ovarian it was 103%; in the experiment on OVCAR-3 ovarian, 97.8%; with HS 578T breast, 106%. Besides, in the experiment on NCI/ADR-RES ovarian, the growth was 102%.

In the case of `Cc1cn(-c2nc3c(c(NCc4ccccc4)n2)COCC3)c2cccc(C(N)=O)c12`, the growth in the experiment with SK-MEL-2 melanoma is 38.1% [0.5 µM]; in the experiment with EKVX NSCLC it was 85.9% [0.5 µM]; with SN12C renal it was 30.8% [0.5 µM]; in the experiment on UO-31 renal, 55% [0.5 µM]; with TK-10 renal it was 83.2% [0.5 µM]; in the experiment with ACHN renal, 39.5% [0.5 µM]. Also, the growth in the experiment on A498 renal is 85.1% [0.5 µM]; in the experiment on CCRF-CEM leukemia, 49.1% [0.5 µM]; with MOLT-4 leukemia it was 60.6% [0.5 µM]; in the experiment on SR leukemia, 50.8% [0.5 µM]; in the experiment with RPMI-8226 leukemia it was -15.3% [0.5 µM] (active); in the experiment with OVCAR-8 ovarian, 58.1% [0.5 µM]. Further, the growth is 70.8% [0.5 µM] with OVCAR-5 ovarian; 58.8% [0.5 µM] in the experiment with OVCAR-4 ovarian; 111% [0.5 µM] in the experiment with SK-OV-3 ovarian; 82.3% [0.5 µM] in the experiment on IGROV1 ovarian; 91.5% [0.5 µM] with OVCAR-3 ovarian; 83.5% [0.5 µM] in the experiment with HS 578T breast. In the experiment on NCI/ADR-RES ovarian, the growth is 86% [0.5 µM].

As for `C=C1C(=O)O[C@H]2[C@H]1CC/C(COC(=O)c1ccc(Br)cc1)=C\CC[C@@]1(C)O[C@@H]21`, the growth was -24.5% (active) in the experiment on SK-MEL-2 melanoma; -41.3% (active) in the experiment with EKVX NSCLC; -22% (active) with SN12C renal; -89.8% (active) in the experiment with UO-31 renal; 8.28% (active) in the experiment on TK-10 renal; -93.4% (active) with ACHN renal. The growth in the experiment with A498 renal was 100%; with CCRF-CEM leukemia, -17.5% (active); in the experiment with MOLT-4 leukemia, -27.2% (active); in the experiment with SR leukemia, -27.5% (active); in the experiment with RPMI-8226 leukemia, -44.5% (active); with OVCAR-8 ovarian, -36.6% (active). Further, the growth was 1.16% (active) in the experiment with OVCAR-5 ovarian; -14.3% (active) in the experiment with OVCAR-4 ovarian; 111% with SK-OV-3 ovarian; -57.6% (active) in the experiment on IGROV1 ovarian; -81.2% (active) with OVCAR-3 ovarian; 17.8% in the experiment with HS 578T breast. The growth with NCI/ADR-RES ovarian is 24.7%.

Turning to `CCn1cc(/C=C2\Oc3cc(OCC#N)ccc3C2=O)c2cc(OC)ccc21`, the growth is 37.5% in the experiment on SK-MEL-2 melanoma; 47.8% with EKVX NSCLC; 42.4% with SN12C renal; 45.7% in the experiment on UO-31 renal; 74.2% with TK-10 renal; 54.2% with ACHN renal. The growth with A498 renal was 62.4%; with CCRF-CEM leukemia it was 9.65% (active); in the experiment with MOLT-4 leukemia, 12.9%; in the experiment on SR leukemia, 19.2%; with RPMI-8226 leukemia, 15.1%; in the experiment on OVCAR-8 ovarian, 21%. The growth was 62.1% in the experiment with OVCAR-5 ovarian; 85.6% in the experiment on OVCAR-4 ovarian; 43.3% with SK-OV-3 ovarian; 43.3% in the experiment with IGROV1 ovarian; -6.84% (active) in the experiment on OVCAR-3 ovarian; 29.4% in the experiment with HS 578T breast. In the experiment on NCI/ADR-RES ovarian, the growth was 11.2%.

Regarding `COc1cc(/C=C\c2cc(/C=C\c3ccc(O)c(OC)c3)n(C(=O)CNc3ccccc3OC)n2)ccc1O`, the growth in the experiment on SK-MEL-2 melanoma is 61.2%; in the experiment on EKVX NSCLC, 91.6%; in the experiment on SN12C renal, 75.4%; in the experiment with UO-31 renal, 46.4%; with TK-10 renal it was 113%; in the experiment with ACHN renal it was 45.3%. Further, the growth in the experiment with A498 renal was 105%; in the experiment with CCRF-CEM leukemia it was 45.2%; in the experiment with MOLT-4 leukemia, 58.6%; in the experiment on SR leukemia, 2.38% (active); in the experiment with RPMI-8226 leukemia, 80.1%; with OVCAR-8 ovarian, 84.6%. Also, the growth was 102% in the experiment on OVCAR-5 ovarian; 84.2% in the experiment on OVCAR-4 ovarian; 83.8% in the experiment with SK-OV-3 ovarian; 90.5% with IGROV1 ovarian; 59.7% in the experiment on OVCAR-3 ovarian; 49.8% in the experiment with HS 578T breast. The growth in the experiment on NCI/ADR-RES ovarian is 54.4%.

Regarding `C=C1C(=O)O[C@H]2[C@H]1CC/C(COC(=O)c1ccc(C#N)cc1)=C\CC[C@@]1(C)O[C@@H]21`, the growth is 37.9% with SK-MEL-2 melanoma; 16% in the experiment on EKVX NSCLC; 17.4% in the experiment with SN12C renal; -1.25% (active) in the experiment with UO-31 renal; 40.2% in the experiment on TK-10 renal; 0.811% (active) in the experiment on ACHN renal. For the same molecule, the growth in the experiment with A498 renal was 99.7%; in the experiment on CCRF-CEM leukemia it was -25.8% (active); with MOLT-4 leukemia, -29.3% (active); in the experiment with SR leukemia, -10% (active); in the experiment on RPMI-8226 leukemia it was -35.8% (active); in the experiment on OVCAR-8 ovarian, 1.03% (active). Besides, the growth with OVCAR-5 ovarian is 34.5%; in the experiment on OVCAR-4 ovarian, 35.9%; in the experiment with SK-OV-3 ovarian, 106%; in the experiment on IGROV1 ovarian, 7.59% (active); with OVCAR-3 ovarian, -10.7% (active); in the experiment on HS 578T breast it was 70%. Besides, in the experiment with NCI/ADR-RES ovarian, the growth was 54.5%.

In the case of `CCNC(=O)Oc1ccc(/C(=C(/CC)Cc2ccccc2)c2ccc(OCCN3CCOCC3)cc2)cc1`, the growth in the experiment on SK-MEL-2 melanoma is 66.2%; in the experiment with EKVX NSCLC it was 38.6%; in the experiment with SN12C renal, 67.7%; in the experiment on UO-31 renal it was 23%; in the experiment with TK-10 renal it was 76.2%; with ACHN renal, 59.8%. For the same molecule, the growth in the experiment with A498 renal is 76.9%; in the experiment with CCRF-CEM leukemia it was 61.7%; in the experiment with MOLT-4 leukemia, 10.1%; with SR leukemia, 29.2%; with RPMI-8226 leukemia it was 16%; in the experiment with OVCAR-8 ovarian, 57.8%. In addition, the growth is 94.8% in the experiment on OVCAR-5 ovarian; 45.9% in the experiment with OVCAR-4 ovarian; 75.5% in the experiment with SK-OV-3 ovarian; 59.4% with IGROV1 ovarian; 50.8% with OVCAR-3 ovarian; 62.5% in the experiment on HS 578T breast. Also, the growth in the experiment on NCI/ADR-RES ovarian is 49.4%.

With `c1nc(SC2=NCCN2)c2[nH]cnc2n1`, the growth with SK-MEL-2 melanoma was 38.8%; in the experiment with EKVX NSCLC, 88.7%; in the experiment on SN12C renal, 78.7%; with UO-31 renal, 40.6%; with TK-10 renal, 22.6%; in the experiment on ACHN renal, 54.2%. The growth in the experiment on A498 renal is 92.8%; in the experiment with CCRF-CEM leukemia, 31.3%; in the experiment with MOLT-4 leukemia it was 16%; in the experiment on SR leukemia it was 22%; in the experiment with RPMI-8226 leukemia, 29.2%; in the experiment with OVCAR-8 ovarian, 41%. Besides, the growth was 48.5% with OVCAR-5 ovarian; 61.7% in the experiment with OVCAR-4 ovarian; 8.1% (active) with SK-OV-3 ovarian; 64% in the experiment on IGROV1 ovarian; 30.8% in the experiment with OVCAR-3 ovarian; 79.4% with HS 578T breast.
